Results on 40 compounds are retold here after PubChem BioAssay (Tox21).

The source made the active and inactive calls. Calls follow the shape of the dose curve; as a rule, active = well fitted curve in the direction sought with a large enough effect in the repeat runs; inconclusive = weak or mixed curves; inactive = flat fitted curve, though single readings scatter.
% is scaled to controls: 0 for no effect and ±100 for the full control effect.

A short description of the assay: qHTS assay to test for compound auto fluorescence at 590 nm (red) in HEK293 cell free culture (AID 720683). To be noted: cell-free medium autofluorescence, Ex540/Em590 red; series mostly up to 91.3 µM. The text has this:
U.S. Tox21 Program National Center for Advancing Translational Sciences [NCATS] NIH Chemical Genomics Center [NCGC] U.S. Environmental Protection Agency [EPA] National Institutes of Environmental Health Sciences [NIEHS] National Toxicology Program [NTP] U.S. Food and Drug Administration [FDA] Tox21 Assay Overview: Compound auto fluorescence often interferes with screening of the compound library against various biological targets and signaling pathways. Some of these compounds may have fluorophoric properties. Such properties may interfere with the assay outputs resulting in false positives and/or negatives. To decrease such complications and ensure the compound activities are relevant in terms of biological response, the Tox21 10K compound library was screened for auto fluorescence. From the fluorophores used as reporter signals in our screening assays, the auto fluorescence equivalencies of compounds against three fluorophores have been evaluated: Triamterene, Fluorescein and Rose Bengal sodium for blue, green and red fluorescence, respectively. The fluorescence intensities were measured using Excitation/Emission wavelengths at 405/460nm, 485/535nm and 540/590nm for blue, green and red labels, respectively. This assay includes the red fluorescence data.
Tox21 Assay Protocol Summary: 5 uL of culture medium (DMEM containing 10% FBS) per well was dispensed into black wall/clear bottom 1536-well plates using a Multidrop Combi Dispenser (ThermoFisher Scientific, Waltham, MA). After 23 nL compound or DMSO vehicle was transferred into assay plate by a pintool work station (Kalypsys, San Diego, CA), fluorescence intensities in the assay plates were measured by an Envision (PerkinElmer, Shelton, CT) plate reader using three labels for measuring blue, green and red fluorescence at […] 460, 535 and 590nm respectively.
Take `CN1CCCN(C(c2ccccc2)c2ccc(Cl)cc2)CC1` (stereo not given): the call was inactive.

In the case of `COc1ccc(C(=O)NCc2ccc(OCCN(C)C)cc2)cc1OC`, the compound was classed as inactive.

Take `O=C1c2ccccc2C(=O)c2c(O)ccc(O)c21`: the outcome was inactive.

On to `CCOC(=O)C(C)O` (stereo not given), for which the compound was classed as inactive.

Turning to `O=S(=O)(O)CO`, the outcome was inactive.

As to `COc1cc(NC(C)CCCN)c2ncccc2c1` (stereo not given), the fluorescence, % of fluorescent control was -0.109% [at 18.6 µM] (inactive).

`O=C(O)c1ccc(O)cc1O`: the compound was classed as inactive.

`CN1C(CSCC(F)(F)F)Nc2cc(Cl)c(S(N)(=O)=O)cc2S1(=O)=O` (stereo not given): the result was inactive.

On to `C1CCCCC1`, for which the result was inactive.

On to `CNS(=O)(=O)c1cc(C(=O)N2CCC(CCN3C4CCC3CC(n3c(C)nc5ccccc53)C4)(c3cccc(F)c3)CC2)c(Cl)cc1F` (stereo not given), for which the call was inactive.

`O=C(NS(=O)(=O)/C=C/c1ccccc1)c1ccc(F)cc1Cl`: the call was inactive.

On to `CC(C)(C(=O)c1cccnc1)c1cccnc1`, for which the fluorescence, % of fluorescent control is 0.0451% [at 18.6 µM] (inactive).

For the compound `Cc1ccc2c(c1)CCCN2`, the compound was classed as inactive.

As to `O=C(NC(Cc1cc(=O)[nH]c2ccccc12)C(=O)O)c1ccc(Cl)cc1` (stereo not given), the result was inactive.

Take `CC[C@H]1OC(=O)[C@H](C)[C@@H](O[C@H]2C[C@@](C)(OC)[C@@H](O)[C@H](C)O2)[C@H](C)[C@@H](O[C@@H]2O[C@H](C)C[C@H](N(C)C)[C@H]2O)[C@](C)(O)C[C@@H](C)C(=O)[C@H](C)[C@@H](O)[C@]1(C)O`: the outcome was inactive.

Take `CCO[Si](C)(CCCOCC1CO1)OCC` (stereo not given): the result was inactive.

On to `O=CNNC=O`, for which the result was inactive.

As to `CN=C(N)NC(=O)Nc1c(C)cccc1C`, the compound was called inactive.

Consider `CCN(Cc1cccc(S(=O)(=O)O)c1)c1ccc(C(=C2C=CC(=[N+](CC)Cc3cccc(S(=O)(=O)O)c3)C=C2)c2ccccc2S(=O)(=O)[O-])cc1`, for which the compound was classed as inactive.

As for `CC(=O)C(C)=O`, the outcome was inactive.

On to `Cc1cn([C@H]2C[C@H](F)[C@@H](CO)O2)c(=O)[nH]c1=O`, for which the outcome was inactive.

On to `O=S(=O)(Cl)c1c(Cl)cccc1Cl`, for which the outcome was inactive.

`CC(C)OC(=O)c1ccccc1C(=O)OC(C)C`: the compound was classed as inactive.

`Cc1c[nH]c2ccccc12`: the compound was called inactive.

For the compound `CC(C)N=C=NC(C)C`, the result was inactive.

Turning to `Nc1ccc(F)cc1`, the call was inactive.

Turning to `O=C(CCS)OCC(COC(=O)CCS)(COC(=O)CCS)COC(=O)CCS`, the compound was classed as inactive.

Take `CCOC(=O)c1ccc(NC(=O)CN2CCCCC2)cc1`: the call was inactive.

Consider `CCN(CC)c1ccc(C(=C2C=CC(=[N+](CC)CC)C=C2)c2ccc(S(=O)(=O)O)cc2S(=O)(=O)[O-])cc1`, for which the compound was called inactive.

`C=C(C)c1ccccc1`: the compound was classed as inactive.

`CC(=O)c1ccc[nH]1`: the outcome was inactive.

Consider `CC(C)(C)C(O)/C=C/c1ccc2c(c1)OCO2` (stereo not given), for which the outcome was inactive.

With `CC(=O)OCC(=O)[C@@]1(OC(C)=O)[C@@H](C)C[C@H]2[C@@H]3C[C@H](F)C4=CC(=O)C=C[C@]4(C)[C@@]3(F)[C@@H](O)C[C@@]21C`, the call was inactive.

Turning to `[Cl][Nd]([Cl])[Cl]`, the result was inactive.

Regarding `O=C(/C=C/c1ccc([N+](=O)[O-])cc1)c1ccccc1`, the compound was called inactive.

As for `CC(C)C(O)C(C)(C)CO` (stereo not given), the compound was classed as inactive.

Regarding `CC1=C2[C@@H]([C@H](C)CC[C@H]2/C=C(\C)C(=O)O)[C@H](O)C1`, the compound was called inactive.

Turning to `CC(C)(O)c1coc(S(=O)(=O)NC(=O)Nc2c3c(cc4c2CCC4)CCC3)c1`, the compound was classed as inactive.

Turning to `CCN(Cc1cccc(S(=O)(=O)O)c1)c1ccc(C(=C2C=CC(=[N+](CC)Cc3cccc(S(=O)(=O)O)c3)C=C2)c2ccc(O)cc2S(=O)(=O)[O-])cc1`, the result was inactive.

Turning to `O=[N+]([O-])C1(Br)COCOC1`, the outcome was inactive.
